Several values for one entry are separate records, joined by “and”; a condition that tells them apart may be missing. Identical values can stand only once. Screen size: about 650,000 compounds; about 6,800 (1%) were called active. Rule as the data show it: active = activation above about 4.9%; inactive = the rest. For the sample, actives were picked, then their nearest neighbours and some compounds at random. Where a structure was tested more than once in an assay, its records may differ in their call.

Sequence of G-protein coupled receptor 151 (Homo sapiens) (Q8TDV0 whole entry, looked up): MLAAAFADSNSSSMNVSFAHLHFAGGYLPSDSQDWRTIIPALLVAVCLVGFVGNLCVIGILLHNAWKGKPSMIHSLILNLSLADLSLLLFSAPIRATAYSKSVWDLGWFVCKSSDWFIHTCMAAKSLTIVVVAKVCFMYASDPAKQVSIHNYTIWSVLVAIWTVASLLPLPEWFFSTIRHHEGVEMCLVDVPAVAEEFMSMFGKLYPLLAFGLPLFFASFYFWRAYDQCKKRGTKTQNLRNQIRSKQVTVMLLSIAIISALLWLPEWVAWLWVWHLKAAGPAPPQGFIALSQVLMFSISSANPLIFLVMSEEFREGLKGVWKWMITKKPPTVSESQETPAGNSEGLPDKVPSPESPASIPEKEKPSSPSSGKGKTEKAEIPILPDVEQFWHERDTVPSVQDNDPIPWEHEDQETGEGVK

The test has as its target G-protein coupled receptor 151 (Homo sapiens) (UniProt Q8TDV0). Put plainly: activators of human GPR151, primary screen, cell-based, PathHunter beta-arrestin, luminescence (AID 1508602).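 Also: 0% = median of compound wells and 100% = cells with positive control.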 The note with it: PathHunter beta-arrestin GPR151 cells, at 11.2 µM, stronger effect = higher value.
For `Cc1ccc(-c2noc(CNC(=O)c3cccc4ccccc34)n2)cc1`, the activation was 1.49% (inactive). Next, `Cc1ccc2oc(-c3cccc(NC(=O)c4ccc(F)cc4)c3)nc2c1`: 0.17% (inactive); `COc1cccc(OC)c1C(=O)Nc1cc(C(=O)O)ccc1C`: 1.75% (inactive). Take `Cc1cc(C(=O)N2CCOCC2)c2ccccc2n1`: the activation was -0.327% (inactive). On to `CCOc1ccccc1NC(=O)CCc1nc(-c2ccc(OC)c(OC)c2)no1`, for which the activation is -1.02% (inactive). As for `O=C(CSc1ccc(F)cc1)Nc1nccs1`, the figure is -0.169% (inactive); as for `CCN(CC)CCNS(=O)(=O)c1ccc(Br)c(C)c1`, 0.131% (inactive); as for `COc1ccc(-c2noc(-c3ccc(Br)cc3)n2)cc1`, -0.475% (inactive).

`Cc1cc(C)c(/C=C2\C(=O)Nc3ccccc32)[nH]1`: the activation was -2.18% (inactive) and 5.18% (active). In the case of `CCNc1nc(NC(C)C)nc(OCCOC(=O)c2ccccc2)n1`, the activation was 1.89% (inactive). Turning to `CCOC(=O)C1CCN(C(=O)CN2C(=O)c3cccnc3Oc3ccc(C)cc32)CC1`, the activation is 2.66% (inactive). As for `CC1CCN(c2nc3ccc(C(=O)NCCCOC(C)C)cc3s2)CC1`, the figure is -0.0522% (inactive); as for `Cc1cccc(N(C)C(=O)C2CCCN(S(=O)(=O)c3c(C)noc3C)C2)c1` (stereo not drawn), 0.213% (inactive); as for `N#Cc1c(-c2ccc(F)cc2)cc(-c2ccccc2)nc1SCCOc1ccccc1`, -0.0587% (inactive). Regarding `CC(C)C[C@H]1NC(=O)[C@@H]2C[C@H](NCc3cc(F)ccc3F)CN2C1=O`, the activation is -0.818% (inactive).

For the compound `CCCCCC(=O)N/N=C(\C)c1ccc(O)cc1`, the activation was -1.26% (inactive). For `O=C(Nc1ccc(-c2nnc3n2CCCCC3)cc1)c1ccc(Br)o1`, the activation was -0.517% (inactive). In the case of `O=C(Cc1cccs1)N1CCCCC1c1nc2ccccc2[nH]1` (stereo not drawn), the activation is 0.204% (inactive). As for `Cn1c(CNc2ccc(F)cc2)c(C#N)c2ccccc21`, the figure is 0.294% (inactive); as for `Cc1cccc(-n2nc3c(c2NC(=O)CCC2CCCC2)CS(=O)(=O)C3)c1C`, -0.834% (inactive); as for `COc1ccc(C(=O)CCNC(C(=O)O)C(C)O)cc1` (stereo not drawn), -0.172% (inactive). Next, `COc1ccc(C(=O)CSc2nc3sc4c(c3c(=O)n2-c2ccc(Cl)cn2)CCCC4)c(F)c1`: 5.7% (active). On to `CCC(C)Nc1nc2c(c(=O)[nH]c(=O)n2C)n1CC(O)COC(C)C` (stereo not drawn), for which the activation is 5.88% (active). Turning to `Cc1cc(CN(C)Cc2ccc(OCC(O)CN(C)Cc3ccccc3)cc2)n[nH]1` (stereo not drawn), the activation is 5.48% (active). As for `CCOC(=O)C1=C(C)N=c2s/c(=C\c3ccc(OC)c(Br)c3)c(=O)n2C1c1ccc2c(c1)OCO2` (stereo not drawn), the figure is 3.22% (inactive); as for `O=C(Cn1cnc2c(cnn2-c2ccc(F)cc2)c1=O)NCCc1ccccc1`, 0.508% (inactive); as for `CCOc1ccc(NC(=O)CN2CCN(CC(N)=O)CC2)cc1`, 0.536% (inactive). For `CC(C)(C)c1ccc(C(=O)NCCC(=O)NCCc2ccccc2)cc1`, the activation was 0.46% (inactive). `C=CCSC1=C(C#N)C(c2ccc(Cl)cc2Cl)CC(=O)N1` (stereo not drawn): the activation was 5.51% (active). As for `CCOc1ccc(NC(=O)N(CC(C)C)CC(C)C)cc1`, the figure is -1.58% (inactive); as for `COc1cc(-c2cncc(-c3cccc(C(=O)NCCN(C)C)c3)n2)cc(OC)c1OC`, -0.823% (inactive). As for `CCN(CC)CCCNCC(=O)Nc1ncc(C)s1`, the figure is -1.43% (inactive); as for `COc1ccc(C2(C)NC(=O)N(CC(=O)Nc3ccc4ccccc4c3)C2=O)cc1` (stereo not drawn), 5.16% (active).

In the case of `Cc1sc(NC(=O)CN(C(=O)CCc2ccccc2)C2CCCC2)c(C(N)=O)c1C`, the activation was 0.0057% (inactive). As for `COc1ccc(N2CCN(c3ncnc4c3c(-c3ccccc3)cn4-c3ccc(C)cc3)CC2)cc1`, the figure is -2.7% (inactive).

With `O=C(Cn1nnc2ccccc21)N/N=C/c1c(O)ccc2ccccc12`, the activation is 5.7% (active). As for `O=C(CC12CC3CC(CC(C3)C1)C2)Nc1ccc2c(c1)COC2=O`, the activation was -1.36% (inactive) and 1.16% (inactive).

On to `Nc1cccc(N=Cc2c(O)[nH]c(=S)[nH]c2=O)c1`, for which the activation was -0.879% (inactive).

As to `CCN1C(=O)S/C(=C/c2cccc(C(F)(F)F)c2)C1=O`, the activation is 1.18% (inactive).

On to `COc1ccc(NCN2C(=O)c3cc(Cl)c(Cl)cc3C2=O)cc1`, for which the activation was -1.71% (inactive).

Consider `CCOc1ccc(N2C(=O)C3C4C=CC(C5CC45)C3C2=O)cc1` (stereo not drawn), for which the activation was -1.25% (inactive). Consider `Cc1cc(=O)[nH]c(NCCC(=O)O)n1`, for which the activation was 0.811% (inactive).

Turning to `COc1ccc(CC(=O)Nc2ccc(-c3nnc(-c4ccccc4)o3)cc2)cc1`, the activation was 7.27% (active). Regarding `O=C(NCC1CCCO1)c1ccc(N2CC3CC(C2)c2cccc(=O)n2C3)c(NS(=O)(=O)c2ccc(Cl)cc2)c1` (stereo not drawn), the activation was -2.43% (inactive). Next, `COc1ccc(Cn2cc[nH]c(=O)c2=O)cc1`: -0.548% (inactive); `CN(CC(=O)Nc1cccc(F)c1)C(=O)C1CCCCC1`: -0.0765% (inactive); `Cc1ccc(Cn2cc(C#N)c([N+](=O)[O-])n2)cc1`: 2.65% (inactive).

`COc1ccccc1C(=O)N/C(=C\c1ccc2c(c1)OCO2)C(N)=O`: the activation was 6.4% (active). Consider `O=C1NC(=O)C(=Cc2cc([N+](=O)[O-])cc(Br)c2O)C(=O)N1`, for which the activation is 0.835% (inactive). As for `CCc1cc2c(=O)c(-c3ccc4c(c3)OCO4)c(C)oc2cc1OC1OC(CO)C(O)C(O)C1O` (stereo not drawn), the figure is 0.749% (inactive); as for `O=S(=O)(c1cccs1)N1CCc2nc(-c3cccnc3)nc(N3CCCCC3)c2C1`, 0.747% (inactive); as for `CC(=O)NC(CC(=O)O)c1ccc(F)cc1` (stereo not drawn), 6.23% (active). Regarding `CCOC(=O)NCCCN1CCN(c2ccccc2)CC1`, the activation was 1.63% (inactive). Consider `CC(=O)N1CCc2c(sc(NC(=O)CCS(=O)(=O)c3ccccc3)c2C#N)C1`, for which the activation was -0.234% (inactive). Next, `CC(C)c1ccc(CN[C@H]2C[C@H]3C(=O)N[C@@H](COCc4ccccc4)C(=O)N3C2)cc1`: 5.83% (active); `CCOc1ccc(NC(=O)N2CCC(N(C)CCC(C)C)CC2)cc1`: -0.0877% (inactive). As for `OCCn1c(SCCSc2nc3ccccc3n2CCO)nc2ccccc21`, the figure is -0.408% (inactive). As for `CCC(CC)C(=O)Nc1cccc(C(=O)Nc2ccccc2C(=O)NC(C)C)c1`, the figure is 0.373% (inactive).

Regarding `OCCC1CN(Cc2cccc(F)c2)CCN1C1CCCC1` (stereo not drawn), the activation is 1% (inactive). Consider `O=C(O)C1CCC(CNc2nc(=S)[nH]c3ccccc23)CC1` (stereo not drawn), for which the activation was -0.367% (inactive). Next, `COc1ccc(/C=C/C(=O)NCCSc2ccccn2)cc1`: -0.668% (inactive). Take `CC(=O)Nc1cccc(-c2csc(C)n2)c1`: the activation was -0.0322% (inactive).

`O=C(CSc1ccc(F)cc1)Nc1cccc2ccccc12`: the activation was 7.44% (active).
